Data reported in PubChem BioAssay (EPA / NIEHS).
Calls of active or inactive are those of the source. How the source made its calls: active means hit-call score of the fitted dose curve at least 0.9, where 1 is the maximum; inactive means score below 0.9.

Columns and labels:
[1] = ATG_AP_1_CIS: Attagene CIS-FACTORIAL HepG2 Assay for human Activator Protein 1 (AP-1) (AID 2282931); details: HepG2 Attagene cis-factorial AP-1 reporter mRNA; actives raise or lower the signal
In short: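 Multiplexed HepG2 reporter assay, 24 h dosing. mRNA induction detected by RT-PCR plus capillary electrophoresis. Activity fitted in both directions against DMSO.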

[2] = ATG_AP_2_CIS: Attagene CIS-FACTORIAL HepG2 Assay for human Activator Protein 2 (AP-2) (AID 2282932); details: HepG2 AP-2 cis-reporter, Attagene transcription factor profiling; actives raise or lower the signal
In short: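 Cells (HepG2) transfected with promoter-driven reporter constructs, treated 24 h. Total RNA reverse-transcribed, reporter cDNA PCR-amplified, FAM-labelled by primer extension, digested, resolved by capillary electrophoresis. Activity fitted both directions versus DMSO.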

[3] = ATG_BRE_CIS: Attagene CIS-FACTORIAL HepG2 Assay for human Bone Morphogenetic Protein (BMP) Response Element (BRE) (AID 2282933); details: HepG2 BMP response element reporter, Attagene transcription factor profiling; actives raise or lower the signal
In short: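 Gain- or loss-of-signal was derived by bidirectional fitting against DMSO controls. The signal came from reporter mRNA, measured by RT-PCR and capillary electrophoresis, in HepG2 cells transiently carrying multiple reporter units and dosed for 24 h.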

[4] = target: Retinoic acid receptor alpha (Homo sapiens) (UniProt P10276); experiment: ATG_DR5_RAR_CIS: Attagene CIS-FACTORIAL HepG2 Assay for human Retinoic Acid Receptor Alpha (RARE), DR5 submotif (AID 2282934); details: HepG2 Attagene cis-factorial RARE DR5 reporter, mRNA; actives raise or lower the signal;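 on AC50: reporter responds to endogenous RAR alpha beta and gamma in HepG2 not RARA alone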
In short: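 HepG2 cells transiently transfected with multiplexed reporter units under cis (DR5 RARE) promoters, so endogenous transcription factor activity is measured. After 24 h compound exposure, reporter mRNA is quantified by RT-PCR with fluorescent labelling and capillary electrophoresis; bidirectional fitting versus DMSO.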

[5] = ATG_E_Box_CIS: Attagene CIS-FACTORIAL HepG2 Assay for human Enhancer Box (E-box) (AID 2282936); details: HepG2 E-box cis-reporter transcription, actives raise or lower the signal
In short: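 Endogenous transcription factor activity was sensed in human HepG2 liver cells through transfected cis-promoter reporter units. After 24 h of dosing, total RNA was reverse-transcribed and reporter cDNA resolved by capillary electrophoresis.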

[6] = ATG_M_61_CIS: Attagene CIS-FACTORIAL HepG2 Assay for M61 Transcription Factor (Internal Marker) (AID 2282937); details: HepG2 Attagene CIS-FACTORIAL M61 internal marker reporter; actives raise or lower the signal
In short: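 Endogenous transcription factor activity in HepG2 is read through transiently transfected cis-element reporter units. After 24 h dosing, RNA undergoes reverse transcription, PCR and primer extension with 6-FAM before capillary electrophoresis; DMSO-referenced bidirectional fit.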

[7] = ATG_EGR_CIS: Attagene CIS-FACTORIAL HepG2 Assay for human Early Growth Response 1 (EGR1) (AID 2282938); details: HepG2 Attagene CIS-FACTORIAL EGR reporter mRNA; actives raise or lower the signal
In short: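 Activity is taken as induction or loss of reporter mRNA versus DMSO, fitted bidirectionally. Transcripts from cis-regulated reporter units in transiently transfected HepG2 were measured after 24 h by RT-PCR with capillary electrophoresis.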

[8] = ATG_M_19_CIS: Attagene CIS-FACTORIAL HepG2 Assay for M19 Transcription Factor (Internal Marker) (AID 2282939); details: HepG2 Attagene CIS-FACTORIAL M19 internal marker reporter; actives raise or lower the signal
In short: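 Following a 24 h exposure, RNA from transfected HepG2 cells was reverse-transcribed, PCR-amplified with reporter-specific primers, end-labelled with 6-FAM and HpaI-digested before capillary separation. Values represent gain or loss versus DMSO.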

[9] = ATG_ERE_CIS: Attagene CIS-FACTORIAL HepG2 Assay for Estrogen Response Element (ERE) (AID 2282940); details: HepG2 ERE cis-reporter, Attagene RNA transcript; actives raise or lower the signal
In short: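 HepG2, transient cis-reporter units, 24 h exposure. RNA isolated, oligo(dT) RT, reporter-specific PCR, FAM extension, HpaI cut, CE detection. Gain/loss-of-signal vs DMSO.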

[10] = ATG_Ets_CIS: Attagene CIS-FACTORIAL HepG2 Assay for human Erythroblast Transformation Specific (ETS) (AID 2282941); details: HepG2 ETS cis-reporter transcription, actives raise or lower the signal
In short: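 Multiplexed reporter transcript profiling: HepG2, 24 h treatment, total RNA to cDNA, PCR, 6-FAM labelling, HpaI cut, capillary electrophoresis. Gain- or loss-of-signal fitted against DMSO.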

[11] = target: Hepatocyte nuclear factor 3-beta (Homo sapiens) (UniProt Q9Y261); experiment: ATG_FoxA2_CIS: Attagene CIS-FACTORIAL HepG2 Assay for human Forkhead box A2 (FOXA2) (AID 2282942); details: HepG2 cis-reporter transcription factor activity, 24 h; actives raise or lower the signal
In short: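 Reporter transcript induction is measured by fluorescence after capillary electrophoresis of RT-PCR products from HepG2 cells exposed 24 h. Cis-regulated reporter units report endogenous factor activity; curves fitted both directions against DMSO.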

[12] = ATG_FoxO_CIS: Attagene CIS-FACTORIAL HepG2 Assay for human Forkhead box O (FoxO) (AID 2282943); details: HepG2 Attagene cis-reporter, FoxO element, mRNA; actives raise or lower the signal
In short: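 HepG2 cells transiently transfected with cis-promoter-driven multiple reporter transcription units; 24 h after chemical dosing, reporter mRNA quantified by RT-PCR, fluorescent primer extension, HpaI digestion and capillary electrophoresis. Bidirectional fitting versus DMSO baseline.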

[13] = ATG_GATA_CIS: Attagene CIS-FACTORIAL HepG2 Assay for human GATA Binding Protein (AID 2282944); details: HepG2 GATA cis-element reporter, Attagene multiplex mRNA; actives raise or lower the signal
In short: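 DMSO serves as negative control and baseline for bidirectional fitting of reporter mRNA changes. HepG2 cells bearing transiently transfected cis-promoter reporters were exposed 24 h; transcripts detected via RT-PCR and capillary electrophoresis.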

[14] = ATG_GLI_CIS: Attagene CIS-FACTORIAL HepG2 Assay for human Zinc Finger Protein GLI1 (AID 2282945); details: HepG2, Attagene cis-factorial reporter mRNA, GLI element; actives raise or lower the signal
In short: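 HepG2 cells transiently transfected with cis-promoter multiplexed reporter units report endogenous transcription factor activity. After 24 h chemical exposure, reporter mRNA was quantified by RT-PCR, 6-FAM labelling, HpaI digestion and capillary electrophoresis, with bidirectional fitting against DMSO.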

[15] = target: Bile acid receptor (Homo sapiens) (UniProt Q96RI1); experiment: ATG_IR1_CIS: Attagene CIS-FACTORIAL HepG2 Assay for human Nuclear Receptor Subfamily 1 Group H Member 4 (NR1H4), IR1 submotif (AID 2282946); details: IR1 reporter transcription, actives raise or lower the signal
In short: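 Readout: reporter transcript levels by RT-PCR with fluorescent capillary electrophoresis, from HepG2 cells transiently transfected with multiplexed cis-regulated reporters and dosed 24 h. Gain- or loss-of-signal fitted versus DMSO negative control.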

[16] = ATG_GRE_CIS: Attagene CIS-FACTORIAL HepG2 Assay for human Glucocorticoid Response Elements (GRE) (AID 2282947); details: HepG2 GRE cis-reporter, Attagene multiplex mRNA; actives raise or lower the signal
In short: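 Cells (HepG2) bearing transfected cis-promoter reporter transcription units were treated with chemical for 24 hours. Reporter mRNA was measured via RT-PCR with capillary electrophoresis, and activity was fitted in both directions relative to DMSO.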

[17] = ATG_ISRE_CIS: Attagene CIS-FACTORIAL HepG2 Assay for human Interferon Regulatory Factor 1 (IRF1) binding to an Interferon-Stimulated Response Element (ISRE) (AID 2282948); details: HepG2 ISRE cis-reporter (Attagene), mRNA transcription readout; actives raise or lower the signal
In short: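 Signal reflects induction or loss of ISRE-linked reporter mRNA in transiently transfected HepG2 cells after a 24 h treatment, detected by fluorescent RT-PCR fragments on capillary electrophoresis and normalised to DMSO.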

[18] = ATG_M_32_CIS: Attagene CIS-FACTORIAL HepG2 Assay for M32 Transcription Factor (Internal Marker) (AID 2282949); details: HepG2 Attagene cis-factorial M32 reporter, mRNA; actives raise or lower the signal;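 further: background control marker of the multiplexed CIS panel rather than a real target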
In short: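 HepG2 human liver cells transiently transfected with cis-promoter-driven multiple reporter transcription units, dosed 24 h. Reporter mRNA quantified by RT-PCR, FAM-labelled primer extension, HpaI digest and capillary electrophoresis; bidirectional fit versus DMSO baseline.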

[19] = ATG_M_06_CIS: Attagene CIS-FACTORIAL HepG2 Assay for M06 Transcription Factor (Internal Marker) (AID 2282950); details: HepG2 Attagene CIS-FACTORIAL M06 internal marker reporter; actives raise or lower the signal
In short: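 Fluorescence-labelled RT-PCR products from cis-promoter reporter units, cut with HpaI and resolved by capillary electrophoresis, give the signal. Cells are human HepG2, dosed for 24 h. Serves as background control, fitted relative to DMSO.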

[20] = target: Transcription factor E2F1 (Homo sapiens) (UniProt Q01094); experiment: ATG_E2F_CIS: Attagene CIS-FACTORIAL HepG2 Assay for human E2F Transcription Factor 1 (AID 2282935); details: HepG2 Attagene cis-reporter, E2F reporter RNA transcripts; actives raise or lower the signal
In short: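 First, HepG2 cells were transfected with reporter transcription units. Next, they were dosed for 24 h. Then RNA was isolated, converted to cDNA, PCR-amplified, FAM-labeled, HpaI-digested and analyzed by capillary electrophoresis.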

Measured: AC50

Chain of Transcription factor E2F1 (Homo sapiens) (Q01094 whole entry, looked up): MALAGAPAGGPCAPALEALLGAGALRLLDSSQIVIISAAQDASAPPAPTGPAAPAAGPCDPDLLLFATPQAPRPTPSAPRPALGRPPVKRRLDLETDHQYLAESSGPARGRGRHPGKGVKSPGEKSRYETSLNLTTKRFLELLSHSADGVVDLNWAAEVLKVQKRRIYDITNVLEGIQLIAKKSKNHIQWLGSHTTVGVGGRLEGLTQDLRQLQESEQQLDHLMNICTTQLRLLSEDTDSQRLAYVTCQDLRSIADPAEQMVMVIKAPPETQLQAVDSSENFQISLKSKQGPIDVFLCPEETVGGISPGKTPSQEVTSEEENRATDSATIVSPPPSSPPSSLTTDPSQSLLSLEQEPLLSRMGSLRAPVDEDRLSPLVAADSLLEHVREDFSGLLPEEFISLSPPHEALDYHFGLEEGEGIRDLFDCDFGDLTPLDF
Chain of Retinoic acid receptor alpha (Homo sapiens) (P10276 whole entry, looked up): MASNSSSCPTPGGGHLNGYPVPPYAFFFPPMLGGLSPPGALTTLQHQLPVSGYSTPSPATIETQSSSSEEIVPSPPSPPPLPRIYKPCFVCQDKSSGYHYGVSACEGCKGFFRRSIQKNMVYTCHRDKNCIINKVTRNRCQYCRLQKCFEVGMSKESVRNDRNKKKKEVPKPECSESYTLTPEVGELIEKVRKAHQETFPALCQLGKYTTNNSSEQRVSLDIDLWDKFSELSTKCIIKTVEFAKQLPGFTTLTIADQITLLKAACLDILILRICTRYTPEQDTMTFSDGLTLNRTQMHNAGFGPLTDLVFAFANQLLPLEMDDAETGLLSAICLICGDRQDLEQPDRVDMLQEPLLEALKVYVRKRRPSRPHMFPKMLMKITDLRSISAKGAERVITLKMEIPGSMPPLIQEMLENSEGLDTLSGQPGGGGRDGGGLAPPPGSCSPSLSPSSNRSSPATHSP
Chain of Hepatocyte nuclear factor 3-beta (Homo sapiens) (Q9Y261 whole entry, looked up): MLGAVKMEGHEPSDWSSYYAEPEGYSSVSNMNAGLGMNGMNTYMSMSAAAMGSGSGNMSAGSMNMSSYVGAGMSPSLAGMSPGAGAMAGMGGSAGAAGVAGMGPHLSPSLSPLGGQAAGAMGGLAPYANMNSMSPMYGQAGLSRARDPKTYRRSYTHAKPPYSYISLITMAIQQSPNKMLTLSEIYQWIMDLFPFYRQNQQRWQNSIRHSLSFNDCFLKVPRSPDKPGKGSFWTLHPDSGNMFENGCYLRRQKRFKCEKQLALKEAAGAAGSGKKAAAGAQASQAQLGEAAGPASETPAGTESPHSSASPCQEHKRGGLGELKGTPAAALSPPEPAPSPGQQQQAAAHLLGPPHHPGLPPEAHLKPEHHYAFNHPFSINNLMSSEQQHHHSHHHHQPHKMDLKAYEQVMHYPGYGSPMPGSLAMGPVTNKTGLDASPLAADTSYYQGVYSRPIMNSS
Chain of Bile acid receptor (Homo sapiens) (Q96RI1 whole entry, looked up): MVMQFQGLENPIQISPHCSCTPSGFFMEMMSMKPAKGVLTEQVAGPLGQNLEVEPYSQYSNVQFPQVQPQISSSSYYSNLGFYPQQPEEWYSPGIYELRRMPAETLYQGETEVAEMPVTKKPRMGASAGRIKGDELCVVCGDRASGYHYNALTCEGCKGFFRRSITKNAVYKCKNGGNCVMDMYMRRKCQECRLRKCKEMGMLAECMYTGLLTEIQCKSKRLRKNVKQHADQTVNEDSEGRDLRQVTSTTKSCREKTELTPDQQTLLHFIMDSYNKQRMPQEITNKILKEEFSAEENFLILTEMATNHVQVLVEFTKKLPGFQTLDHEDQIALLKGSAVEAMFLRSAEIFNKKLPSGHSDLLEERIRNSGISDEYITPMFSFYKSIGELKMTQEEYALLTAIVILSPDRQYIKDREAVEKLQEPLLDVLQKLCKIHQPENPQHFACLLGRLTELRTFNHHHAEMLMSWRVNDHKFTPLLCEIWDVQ

O=C(Nc1ccc(Br)cc1)c1cc(Br)cc(Br)c1O
active: [3] 13.3 µM | [4] 4.76 µM | [7] 52.9 µM | [10] 4.61 µM | [14] 168 µM | [15] 72.3 µM
not listed: [20]
inactive: all other assays above

CC(C)[N+](=O)[O-]
not listed: [6] | [9] | [20]
inactive: all other assays above

Brc1ccc(Oc2c(Br)cc(Br)cc2Br)c(Br)c1
not listed: [7] | [13] | [20]
inactive: all other assays above

OC[P+](CO)(CO)CO
not listed: [5] | [8] | [15]
inactive: all other assays above

CCCCCCCCCCCCc1cccc(S(=O)(=O)O)c1
active: [4] 39.8 µM
not listed: [5] | [6] | [9] | [15] | [20]
inactive: all other assays above

CC(F)(F)CC(F)(F)F
not listed: [13] | [20]
inactive: all other assays above

CCCCCCCCBr
not listed: [9] | [13] | [20]
inactive: all other assays above

CC(C)O.CC(C)O.OCCN(CCO)CCO.OCCN(CCO)CCO.[Ti]
active: [3] 6.97 µM
not listed: [5] | [6] | [7] | [9] | [15] | [16]
inactive: all other assays above

O=S(=O)(C(Cl)(Cl)Cl)C(Cl)(Cl)Cl
active: [1] 2.78 µM | [3] 18.7 µM | [5] 14.7 µM | [7] 17.3 µM | [14] 19.3 µM | [17] 16.4 µM
not listed: [20]
inactive: all other assays above

CCOP(=S)(OCC)Oc1ccc(Cl)cc1Cl
active: [9] 10.1 µM
not listed: [15] | [20]
inactive: all other assays above

CN(C)[C@@H]1C(=O)C(C(N)=O)=C(O)[C@@]2(O)C(=O)C3=C(O)c4c(O)ccc(Cl)c4[C@@](C)(O)[C@H]3C[C@@H]12
active: [1] 26.3 µM | [3] 30.3 µM
not listed: [9] | [18] | [19] | [20]
inactive: all other assays above

CCC[N+](CCC)(CCC)CCC
not listed: [5] | [8] | [15] | [16]
inactive: all other assays above

C=CCc1ccccc1O
active: [9] 29.2 µM
not listed: [6] | [7] | [20]
inactive: all other assays above

N#Cc1ccncc1
not listed: [5] | [8] | [13] | [15]
inactive: all other assays above

c1ccc(-c2cccc(-c3ccccc3)c2)cc1
active: [9] 26.4 µM
not listed: [6] | [7] | [16] | [20]
inactive: all other assays above
